# For part of these data: Potency and affinity values are given separately.
# Tests used:
# Design in all cases: scale not given: direction of the effect not stated beside the values
# [1] = molecular target: Protein translocase subunit SecA (Escherichia coli (strain K12)) (UniProt P10408); test: Assay to Identify E. coli SecA ATPase Inhibitors; format: functional; settings: 30 µM
# [2] = molecular target: T1, Ubiquitin-activating enzyme e1, putative (Leishmania donovani (strain BPK282A1)) (UniProt E9BSI1); test: Leishmania donovani Ubiquitin Activating Enzyme (LdE1); format: functional; settings: 30 µM
# T1 sequence (whole entry): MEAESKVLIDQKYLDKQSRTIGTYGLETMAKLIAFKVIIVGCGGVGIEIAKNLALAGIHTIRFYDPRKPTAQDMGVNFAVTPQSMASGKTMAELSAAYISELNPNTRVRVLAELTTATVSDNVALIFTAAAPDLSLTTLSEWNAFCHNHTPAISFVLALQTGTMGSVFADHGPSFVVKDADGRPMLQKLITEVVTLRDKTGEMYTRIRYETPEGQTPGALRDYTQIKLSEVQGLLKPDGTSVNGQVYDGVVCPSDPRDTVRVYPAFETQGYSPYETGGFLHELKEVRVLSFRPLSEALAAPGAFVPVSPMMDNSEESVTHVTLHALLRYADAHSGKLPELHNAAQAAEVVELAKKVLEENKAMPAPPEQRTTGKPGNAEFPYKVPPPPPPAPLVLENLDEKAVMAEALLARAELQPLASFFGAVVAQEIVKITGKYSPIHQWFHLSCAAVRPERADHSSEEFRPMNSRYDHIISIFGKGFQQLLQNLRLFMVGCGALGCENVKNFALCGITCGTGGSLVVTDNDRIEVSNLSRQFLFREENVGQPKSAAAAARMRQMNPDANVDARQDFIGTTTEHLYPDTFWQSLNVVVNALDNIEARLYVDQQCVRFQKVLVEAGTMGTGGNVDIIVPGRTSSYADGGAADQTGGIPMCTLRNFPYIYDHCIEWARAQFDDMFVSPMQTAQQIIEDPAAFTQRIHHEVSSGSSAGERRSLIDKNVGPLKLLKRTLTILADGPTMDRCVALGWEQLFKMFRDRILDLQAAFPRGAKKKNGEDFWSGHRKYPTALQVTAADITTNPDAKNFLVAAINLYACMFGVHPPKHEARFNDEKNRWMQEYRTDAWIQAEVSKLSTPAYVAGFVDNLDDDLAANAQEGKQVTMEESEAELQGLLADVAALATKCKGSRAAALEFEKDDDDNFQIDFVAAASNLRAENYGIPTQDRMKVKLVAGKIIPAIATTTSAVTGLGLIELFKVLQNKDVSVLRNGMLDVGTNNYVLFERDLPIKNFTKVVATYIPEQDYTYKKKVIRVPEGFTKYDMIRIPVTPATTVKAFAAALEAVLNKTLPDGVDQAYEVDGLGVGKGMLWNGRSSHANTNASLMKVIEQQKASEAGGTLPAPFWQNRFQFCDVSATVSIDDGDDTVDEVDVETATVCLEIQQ
# [3] = molecular target: AMP-activated protein kinase, AMPK (Homo sapiens) (UniProt P54646+O43741+P54619+Q9UGJ0+Q9Y478+Q13131+Q9UGI9); test: AMP-dependent Kinase enzyme assay. An in vitro enzyme assay that detects ADP turnover that is directly proportional to AMPK activity. This uses naive AMPK that is activated during the assay with MK-8722; format: functional; settings: 30 µM
# [4] = molecular target: Sialic acid-binding Ig-like lectin 9 (Homo sapiens) (UniProt Q9Y336); test: Hs-Siglec9 ALPHAscreen SOP 20170721; settings: 10 µM
# Trypanosoma cruzi = test: Trypanosoma cruzi phosphomannomutase and mannose-1-phosphate guanylyltransferase assay; format: functional; settings: 10 µM
# [5] = molecular target: T2, Arginase-2, mitochondrial (Homo sapiens) (UniProt P78540); test: in vitro enzyme assay to detect the production of urea directly proportional to the activity of Arginase II; format: functional; settings: 33.3 µM; also: in the data most compounds retested in dose-response had high values
# T2 sequence (whole entry): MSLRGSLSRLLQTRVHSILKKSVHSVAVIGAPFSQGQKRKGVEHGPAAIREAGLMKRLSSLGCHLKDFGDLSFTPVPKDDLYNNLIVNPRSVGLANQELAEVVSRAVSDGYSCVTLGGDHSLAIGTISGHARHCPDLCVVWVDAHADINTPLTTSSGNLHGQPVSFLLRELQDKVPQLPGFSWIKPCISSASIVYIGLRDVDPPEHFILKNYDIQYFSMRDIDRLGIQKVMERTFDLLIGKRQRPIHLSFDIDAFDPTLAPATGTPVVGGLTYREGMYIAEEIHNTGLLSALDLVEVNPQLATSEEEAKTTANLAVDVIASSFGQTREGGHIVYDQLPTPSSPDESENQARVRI
# [6] = molecular target: T3, Proteasome subunit beta (Trypanosoma cruzi) (UniProt O96673); test: Trypanosoma cruzi proteasome chymotrypsin-like activity (TcProtChymo) assay.; also: in the data most compounds retested in dose-response had high values; format: functional; settings: 9.37 µM
# T3 sequence (whole entry): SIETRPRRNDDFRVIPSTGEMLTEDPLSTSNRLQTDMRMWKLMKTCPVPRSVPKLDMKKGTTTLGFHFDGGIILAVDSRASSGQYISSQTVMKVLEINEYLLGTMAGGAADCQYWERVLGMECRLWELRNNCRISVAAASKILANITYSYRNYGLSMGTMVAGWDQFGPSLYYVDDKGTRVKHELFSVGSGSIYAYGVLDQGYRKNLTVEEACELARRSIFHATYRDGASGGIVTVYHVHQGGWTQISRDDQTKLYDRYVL
# Homo sapiens = organism: Homo sapiens; test: To identify inhibition of the IFN signalling (Jak-Stat) pathway via expression of an eGFP reporter gene under the control of an IFN-stimulated response element (ISRE) containing MxA promoter.; format: functional; settings: 30 µM
# [7] = molecular target: T4, Tyrosyl-tRNA synthetase, putative (Trypanosoma cruzi (strain CL Brener)) (UniProt Q4DSP6); test: Trypanosoma cruzi tyrosyl tRNA synthetase (TcYRS) _High Tyrosine SOP; format: functional; settings: 30 µM; also: in the data most compounds retested in dose-response had high values
# T4 sequence (whole entry): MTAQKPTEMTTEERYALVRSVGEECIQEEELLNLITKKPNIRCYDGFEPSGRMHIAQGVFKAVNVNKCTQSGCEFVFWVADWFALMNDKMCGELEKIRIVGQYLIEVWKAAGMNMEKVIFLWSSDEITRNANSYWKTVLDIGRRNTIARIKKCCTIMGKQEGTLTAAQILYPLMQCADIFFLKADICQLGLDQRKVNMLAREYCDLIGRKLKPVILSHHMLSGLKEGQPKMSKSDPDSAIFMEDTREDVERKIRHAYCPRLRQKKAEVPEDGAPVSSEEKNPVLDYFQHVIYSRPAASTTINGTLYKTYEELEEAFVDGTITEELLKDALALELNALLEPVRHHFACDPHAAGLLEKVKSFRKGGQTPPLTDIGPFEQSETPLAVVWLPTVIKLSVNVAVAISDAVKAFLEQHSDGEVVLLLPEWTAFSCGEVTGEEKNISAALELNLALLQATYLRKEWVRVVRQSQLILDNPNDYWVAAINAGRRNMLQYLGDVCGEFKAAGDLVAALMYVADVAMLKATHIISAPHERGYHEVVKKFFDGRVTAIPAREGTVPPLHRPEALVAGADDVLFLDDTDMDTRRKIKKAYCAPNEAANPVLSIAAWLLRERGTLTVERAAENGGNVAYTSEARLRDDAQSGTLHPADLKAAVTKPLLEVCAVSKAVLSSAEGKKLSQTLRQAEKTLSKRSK
# [8] = molecular target: T4, Tyrosyl-tRNA synthetase, putative (Trypanosoma cruzi (strain CL Brener)); test: Trypanosoma cruzi tyrosyl tRNA synthetase (TcYRS) SOP; format: functional; settings: 30 µM
# [9] = molecular target: Chromo domain-containing protein 1 (Saccharomyces cerevisiae (strain ATCC 204508 / S288c) (Baker's yeast)) (UniProt P32657); test: ScCHD-1 Enzyme Inhibition Assay; format: functional; settings: 30 µM; also: in the data most compounds retested in dose-response had high values
# Sequence of Chromo domain-containing protein 1 (Saccharomyces cerevisiae (strain ATCC 204508 / S288c) (Baker's yeast)) (P32657 whole entry, the tested form may be a part): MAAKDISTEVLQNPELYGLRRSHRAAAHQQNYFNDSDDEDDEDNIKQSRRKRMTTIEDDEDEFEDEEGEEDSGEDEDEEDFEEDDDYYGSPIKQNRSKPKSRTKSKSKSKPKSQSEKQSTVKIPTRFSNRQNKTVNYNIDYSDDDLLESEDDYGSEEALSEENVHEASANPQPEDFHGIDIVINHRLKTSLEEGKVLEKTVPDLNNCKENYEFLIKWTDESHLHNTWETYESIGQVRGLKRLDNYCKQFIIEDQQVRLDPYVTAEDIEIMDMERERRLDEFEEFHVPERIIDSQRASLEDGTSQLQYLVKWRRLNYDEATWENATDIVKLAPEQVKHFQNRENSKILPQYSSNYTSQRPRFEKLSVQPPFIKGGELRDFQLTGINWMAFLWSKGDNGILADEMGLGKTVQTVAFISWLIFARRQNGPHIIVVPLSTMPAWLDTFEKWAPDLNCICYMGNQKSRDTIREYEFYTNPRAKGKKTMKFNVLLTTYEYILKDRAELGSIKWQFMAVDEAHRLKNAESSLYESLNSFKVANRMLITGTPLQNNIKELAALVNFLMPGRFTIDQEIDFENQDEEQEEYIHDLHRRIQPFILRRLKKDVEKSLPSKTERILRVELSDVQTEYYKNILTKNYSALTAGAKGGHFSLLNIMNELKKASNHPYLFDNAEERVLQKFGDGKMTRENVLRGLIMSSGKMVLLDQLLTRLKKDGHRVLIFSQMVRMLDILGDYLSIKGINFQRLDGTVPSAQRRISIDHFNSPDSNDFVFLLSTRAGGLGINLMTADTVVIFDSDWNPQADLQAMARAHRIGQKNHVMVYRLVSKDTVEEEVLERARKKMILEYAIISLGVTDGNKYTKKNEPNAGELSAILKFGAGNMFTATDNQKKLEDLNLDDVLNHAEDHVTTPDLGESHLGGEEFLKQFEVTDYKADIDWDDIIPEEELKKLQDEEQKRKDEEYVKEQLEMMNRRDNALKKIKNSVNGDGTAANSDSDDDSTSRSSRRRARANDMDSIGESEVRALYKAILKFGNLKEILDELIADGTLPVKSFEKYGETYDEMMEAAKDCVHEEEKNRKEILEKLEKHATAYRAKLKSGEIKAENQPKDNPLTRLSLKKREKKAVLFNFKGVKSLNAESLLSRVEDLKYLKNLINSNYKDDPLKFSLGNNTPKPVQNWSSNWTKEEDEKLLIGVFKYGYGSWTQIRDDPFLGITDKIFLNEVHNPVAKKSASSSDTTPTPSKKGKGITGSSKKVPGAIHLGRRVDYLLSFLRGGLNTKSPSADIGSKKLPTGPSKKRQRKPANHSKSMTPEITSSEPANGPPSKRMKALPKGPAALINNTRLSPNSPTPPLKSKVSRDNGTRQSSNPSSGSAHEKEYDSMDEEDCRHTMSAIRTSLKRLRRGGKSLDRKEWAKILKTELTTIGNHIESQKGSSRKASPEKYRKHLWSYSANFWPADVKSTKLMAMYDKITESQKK
# Sequence of Sialic acid-binding Ig-like lectin 9 (Homo sapiens) (Q9Y336 whole entry): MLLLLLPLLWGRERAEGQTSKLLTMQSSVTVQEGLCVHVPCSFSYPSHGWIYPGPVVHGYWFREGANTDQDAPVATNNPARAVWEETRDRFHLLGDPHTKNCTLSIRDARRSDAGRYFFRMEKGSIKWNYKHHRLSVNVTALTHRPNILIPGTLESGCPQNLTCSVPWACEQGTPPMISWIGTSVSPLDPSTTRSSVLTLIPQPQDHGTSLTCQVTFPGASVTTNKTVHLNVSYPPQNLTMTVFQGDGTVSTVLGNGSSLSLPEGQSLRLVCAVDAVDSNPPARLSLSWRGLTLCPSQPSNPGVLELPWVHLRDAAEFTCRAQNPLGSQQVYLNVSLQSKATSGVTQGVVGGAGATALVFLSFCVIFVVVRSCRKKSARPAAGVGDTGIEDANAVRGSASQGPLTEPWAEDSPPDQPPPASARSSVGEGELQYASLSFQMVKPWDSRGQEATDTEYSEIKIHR
# Sequence of Protein translocase subunit SecA (Escherichia coli (strain K12)) (P10408 whole entry): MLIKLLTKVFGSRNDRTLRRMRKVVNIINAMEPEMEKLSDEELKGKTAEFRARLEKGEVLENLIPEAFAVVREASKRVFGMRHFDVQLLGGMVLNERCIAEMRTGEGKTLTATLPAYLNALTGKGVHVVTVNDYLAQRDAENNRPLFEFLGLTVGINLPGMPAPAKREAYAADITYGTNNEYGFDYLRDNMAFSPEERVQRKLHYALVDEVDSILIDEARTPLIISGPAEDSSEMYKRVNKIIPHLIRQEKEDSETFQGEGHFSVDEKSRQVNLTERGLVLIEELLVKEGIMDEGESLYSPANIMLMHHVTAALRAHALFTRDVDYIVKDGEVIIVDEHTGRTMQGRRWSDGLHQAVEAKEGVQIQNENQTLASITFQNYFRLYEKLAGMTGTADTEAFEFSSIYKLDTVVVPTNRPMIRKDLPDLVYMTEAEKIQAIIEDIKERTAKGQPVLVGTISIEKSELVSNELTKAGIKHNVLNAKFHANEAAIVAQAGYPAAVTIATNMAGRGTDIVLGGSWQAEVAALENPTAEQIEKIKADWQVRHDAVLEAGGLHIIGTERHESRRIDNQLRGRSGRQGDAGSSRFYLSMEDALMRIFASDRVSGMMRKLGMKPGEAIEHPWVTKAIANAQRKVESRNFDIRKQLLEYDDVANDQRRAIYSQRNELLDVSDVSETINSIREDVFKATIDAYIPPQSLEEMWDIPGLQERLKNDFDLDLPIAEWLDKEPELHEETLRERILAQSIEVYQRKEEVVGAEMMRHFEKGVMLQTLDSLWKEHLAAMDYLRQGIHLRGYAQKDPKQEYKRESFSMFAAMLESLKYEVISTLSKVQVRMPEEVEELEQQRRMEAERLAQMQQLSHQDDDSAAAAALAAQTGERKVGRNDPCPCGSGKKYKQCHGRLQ
Structure (SMILES),Percent Effect [1] [%],Percent Effect [2] [%],Percent Effect [3] [%],Percent Effect [4] [%],Percent Effect (Trypanosoma cruzi) [%],Percent Effect [5] [%],Percent Effect [6] [%],Percent Effect (Homo sapiens) [%],Percent Effect [7] [%],Percent Effect [8] [%],Percent Effect [9] [%]
COCc1ccc(CNC(=O)C2=NN(c3ccccc3)C(=O)CN2)cc1,-0.976,5.41,6.06,-1.63,-9.09,1.24,14,53.6,3.23,13.6,-4.43
O=C(c1cccc(CNCC2CNc3ccnn3C2)c1)N1CCCC1 (stereo unspecified),-3.44,8.86,-18.1,-4.78,4.41,-4.09,18.4,6.92,8.33,10.1,-18.2
Cc1nc2n(n1)CC(Nc1cc(C(F)(F)F)nc3ncnn13)CC2 (stereo unspecified),-4.34,5.48,10.2,-0.512,5.49,-0.909,11.4,-14.4,2.15,17.5,-3.28
CCN1CCN(c2ccc(F)cc2C(C)NCc2noc(C)n2)CC1 (stereo unspecified),-1.18,-8.11,-2.95,-6.13,-1.27,1.74,2.83,-7.51,1.07,1.24,-0.843
N#Cc1cccc(S(=O)(=O)N2CCCCC2CCN2CCCC2=O)c1 (stereo unspecified),-5.51,-52,-6.45,9.03,4.76,2,8.99,-12.8,4.17,11.1,-4.06
CN1CCN(Cc2cscn2)CC(C(=O)N(C)C)C1 (stereo unspecified),-6.29,18.7,-6.4,-0.543,5.91,-3.03,3.44,5.65,8.51,14.1,-4.45

# From ChEMBL document CHEMBL3988442, “University of Dundee, Small-Polar-MMV Screening Library” (2021)
